These results are taken from ChEMBL document CHEMBL4513216, “Probing the Open Global Health Chemical Diversity Library for Multistage-Active Starting Points for Next-Generation Antimalarials” (ACS Infect Dis, 2020).

In all, about 68,000 compounds went through this assay and about 2,700 (4%) showed an effect of 50% or more. Many of the other results were omitted from the sample, so strong results are more common in it than they were.

This test concerns Plasmodium berghei. In words: Screen against P. berghei liver stage (PbLuc), transformed with Luciferase, at 2uM. The class given is functional, HepG2. To be noted: tested at 2 uM.
Take `Cc1cccc(-c2nc(CN3CCCC3Cn3cc(C)cn3)no2)c1` (stereo not given): the INHIBITION is recorded as 1.36%.

For the molecule `COc1ccc(CNCc2ccnc(N3CCOCC3)c2)cc1OC`, the INHIBITION came out at 62.13%.

For the molecule `Cc1ccc(CC(=O)Nc2cc(C(C)C)n[nH]2)cn1`, the INHIBITION is listed as 29.54%.

As to `O=C1CC2(CCN(Cc3cccnc3)C2)CN1c1cccc(F)c1` (stereo not given), the INHIBITION was 38.49%.

For `CS(=O)(=O)Cc1nc(CNc2c(F)cc(F)cc2F)cs1`, the INHIBITION worked out at 1.42%.

As for `COc1ccccc1C(NC(=O)CN(C)C(C)C)c1noc(C)n1` (stereo not given), the INHIBITION turned out to be 1.8%.

As to `COC[C@]12COC[C@H]1CN(C(=O)c1ccc(F)cc1C)C2`, the INHIBITION was found to be 57.85%.

`COc1cccc(SCCCn2cnc3c(N)ncnc32)c1`: the INHIBITION is 52.19%.

As for `Cc1cnn(CC(C)NCc2nc(-c3cccs3)no2)c1` (stereo not given), the INHIBITION is -41.76%.

`Cc1ccc(CN2CCC(NC(=O)c3scnc3C)CC2)cc1`: the INHIBITION is reported as -21.72%.

Regarding `O=C(NCCNc1ccccn1)Nc1cc(C(F)(F)F)c[nH]c1=O`, the INHIBITION is recorded as -20.82%.

On to `Cc1cccc(CNC2CC3(CCN(CCO)CC3)c3ccccc32)n1` (stereo not given), for which the INHIBITION worked out at 34.02%.

For `Cc1ccccc1CN(CCN(C)C)Cc1ccc(C(=O)O)cc1`, the INHIBITION is given as 34.07%.

For `COc1ccnc(CN2CCCC(CCc3ccc(F)cc3)C2)c1OC` (stereo not given), the INHIBITION was 58.03%.

As to `Cc1nc(N2CCCC2)nc2c1CN(C(=O)NC(C)C)CC2`, the INHIBITION turned out to be 60.05%.

For `CC(C)NS(=O)(=O)c1cc(C(=O)O)cc(-c2ccccc2CO)c1`, the INHIBITION is listed as 76.6%.

Regarding `Cc1ccccc1CN1CCCC1c1cccc(Nc2nccs2)n1` (stereo not given), the INHIBITION was 15.61%.

For `CC(C)NC(=O)[C@@H]1CC[C@@H]2[C@@H](CCN2Cc2cn(C)c3ccccc23)O1`, the INHIBITION worked out at 29.43%.

With `O=C(C1CCCO1)N1CCC2(CC1)COCCN(Cc1cccnc1)C2` (stereo not given), the INHIBITION is reported as 55.49%.

In the case of `Cc1cnc2c(S(=O)(=O)NC(=O)C(C)OCC3CC3)cccc2c1` (stereo not given), the INHIBITION is 28.97%.

In the case of `CN1CCC(c2n[nH]c(=O)n2-c2cccc(Cl)c2)CC1`, the INHIBITION is reported as -8.16%.

For the molecule `CCC(C)N1C(=O)c2ccc(C(=O)NCCc3c[nH]cn3)cc2C1=O` (stereo not given), the INHIBITION is listed as 35.09%.

`CCCN1CCN(Cc2nccn2CC)C(C)C1` (stereo not given): the INHIBITION is 16.97%.

Turning to `c1cnc(N2CCC(C3CCN(CCCn4cccn4)C3)CC2)nc1` (stereo not given), the INHIBITION turned out to be 19.04%.

Turning to `OCCOc1ccc(NCc2cccc3cccnc23)cn1`, the INHIBITION came to 67.44%.

As to `COCCN1CCN(Cc2coc(-c3ccccc3Cl)n2)CC1`, the INHIBITION is given as 11.9%.

As for `COCc1nnc(-c2cccc(C(=O)OC(C)C)c2)o1`, the INHIBITION was 33.9%.

Regarding `C=C(C)COc1cccc(CN(C)C(C)c2nccs2)c1` (stereo not given), the INHIBITION was found to be -10.78%.

Regarding `CNC(=O)CN1CCCC1c1ccccc1Br` (stereo not given), the INHIBITION is 1.9%.

Consider `CC(C)n1cc(C(=O)NCCN(C)C)c2n[nH]c(=O)c-2c1`, for which the INHIBITION was 9.1%.

Turning to `CC(C)NS(=O)(=O)c1cc(C(=O)O)cc(-c2ccccc2F)c1`, the INHIBITION was 38.83%.

Take `N#Cc1c(F)cccc1Nc1cnn(CC(N)=O)c1`: the INHIBITION is reported as -58.5%.

With `COCCNC(=O)[C@@]12CCO[C@@H]1CCN(Cc1cc(C)on1)C2`, the INHIBITION is reported as 10.43%.

For `Cc1nn(C)c(N2CCOCC2)c1CNC1CCN(C2CC2)CC1`, the INHIBITION was 24.65%.

Turning to `CCCc1noc(C2CCN(C(=O)C3CCCO3)CC2)n1` (stereo not given), the INHIBITION is recorded as 15.58%.

As for `CCCNc1cc(-c2c[nH]nc2C2CCN(C(=O)C3CCC3)C2)ccn1` (stereo not given), the INHIBITION came to 87.38%.

`CC(C)(C)CC(NC(=O)N1CCC(C(N)=O)CC1)C(F)(F)F` (stereo not given): the INHIBITION is reported as 4.34%.

For `Cc1cccc(CN2C[C@@H]3COC[C@]3(COCC(=O)N(C)C)C2)n1`, the INHIBITION was 27.52%.

Take `COc1cc(N2CCC3(CC2)CC(N2CCN(C)CC2)CO3)ncn1` (stereo not given): the INHIBITION is -39.89%.

Take `Cc1ccc2c(n1)N(C)CCN(Cc1ccco1)C2`: the INHIBITION was 29.89%.

Take `Cc1cnc2c(S(=O)(=O)NCC3CCS(=O)(=O)C3)cccc2c1` (stereo not given): the INHIBITION stood at -84.03%.

As to `CCS(=O)(=O)CCNC(=O)[C@@]12CNC[C@@H]1CN(C1CCCC1)C2`, the INHIBITION was -13.8%.

As for `CCS(=O)(=O)N1CCC2(CC(=O)N(c3ccccc3C)C2)C1` (stereo not given), the INHIBITION is 46.87%.

For the molecule `CN(CC(C)(CO)CO)C(=O)Nc1cc(Cl)cc(Cl)c1`, the INHIBITION was determined as -1.72%.

As to `CCOC(=O)[C@]12CCCN(Cc3cccs3)C[C@H]1CN(C(C)=O)C2`, the INHIBITION amounted to -12.74%.

Regarding `Cn1cc(CN(C(=O)c2ccc3ncsc3c2)C2CC2)cn1`, the INHIBITION was found to be 57.34%.

In the case of `O=C(C1CCCC1)N1C[C@@H]2CCNC[C@@H]21`, the INHIBITION came out at 34.79%.

For `Cc1cc(F)ccc1NC(=O)NCC(C)N1CCOCC1` (stereo not given), the INHIBITION is reported as 48.59%.

As to `Cc1c(C(C)NC2CCCC2)cnn1-c1ccc(F)cc1F` (stereo not given), the INHIBITION was 12.43%.

In the case of `CC(C)c1nnc(N2C[C@H]3CC[C@@H](C2)N(Cc2ccccc2)C3)s1`, the INHIBITION turned out to be -23.49%.

`c1csc(COC[C@H]2CCC[C@]23CN(Cc2ccoc2)CCO3)n1`: the INHIBITION is on record as 36.29%.

`O=C(c1cccc2c1OCCO2)N1CCCCC1Cn1cccn1` (stereo not given): the INHIBITION stood at -46.81%.

With `CCN(CC1CCOCC1)C(=O)C1CC(=O)N(Cc2cccnc2)C1` (stereo not given), the INHIBITION was 10.83%.

Turning to `CC(C)N(CCCNC(=O)C1CC(=O)N(C)C1)S(C)(=O)=O` (stereo not given), the INHIBITION is 2.97%.

With `CCOCCN1CCN(c2ccc(C#N)cn2)CC1`, the INHIBITION was 13.14%.

Take `CCc1ccc(C(=O)N2CCN(CCO)CC2)o1`: the INHIBITION was 31.7%.

`Cc1cncc(C(=O)N2C[C@@H](C(=O)O)[C@H](C(C)C)C2)c1`: the INHIBITION is reported as 44.23%.

Turning to `Cc1cc(C)nc(NC(C)Cc2cnccn2)n1` (stereo not given), the INHIBITION is 4.42%.

`CCc1cnc(C)nc1NCC(O)CN1CCCCCC1` (stereo not given): the INHIBITION is listed as 80.68%.

Take `O=C(c1ccc[nH]1)N1CCc2onc(COc3cccnc3)c2C1`: the INHIBITION turned out to be -39.67%.

In the case of `Cc1nn(C)c(C)c1C1CCCN1CC(=O)NCc1ccccn1` (stereo not given), the INHIBITION is recorded as -29.54%.

For `Cc1cnn(C2CCCN(C(=O)c3ccc(N(C)C)nn3)C2)c1` (stereo not given), the INHIBITION was 69.41%.

Take `CCc1noc(C(C)N2CCN(Cc3cnc(C)cn3)CC2)n1` (stereo not given): the INHIBITION is -1.29%.

For `O=C(NCCOc1ccccc1)NCC(O)c1cccs1` (stereo not given), the INHIBITION was -85.29%.

In the case of `Cc1cc(-c2cnn(CCNC(=O)C3CC3)c2C2CC2)on1`, the INHIBITION was -39.92%.

As to `NC(=O)c1ccc(-c2nc3c(c(=O)[nH]2)CCNC3)cc1`, the INHIBITION was found to be 41.78%.

As for `N#Cc1cccc(S(=O)(=O)N2CCCCC2C(N)=O)c1` (stereo not given), the INHIBITION was determined as 70.24%.

With `CC(NC(=O)N1CCC(OCc2ccccc2)CC1)c1nncn1C` (stereo not given), the INHIBITION came to 29.11%.

Consider `COCc1nnc(C(=O)N2CCCC(O)C2)o1` (stereo not given), for which the INHIBITION is reported as 30.88%.

As for `CCOc1cc(C)nc(N2CCN(C(=O)c3cn[nH]c3CC)CC2)n1`, the INHIBITION is recorded as 38.76%.
